Measurements reported in PubChem BioAssay AID1851 (National Center for Advancing Translational Sciences (NCATS), 2009).
Out of some 16,000 compounds screened, about 2,600 (16%) were called active. Inconclusive results (about 20%) are left out. Calls follow the shape of the dose curve; as a rule, active = well fitted curve in the direction sought with a large enough effect; inconclusive = small, poorly fitted or top-dose-only effect, or effect the other way; inactive = no such curve, though single readings can be large or run the other way. Not all results are given here.

molecular target: Cytochrome P450 2D6 (Homo sapiens) (UniProt P10635); assay: Cytochrome panel assay with activity outcomes; conditions: recombinant CYP, pro-luciferin dealkylation, luminescence, p450-cyp2d6; series mostly up to 57.1 µM; activity, negative = inhibition: at the top concentration
Sequence (P10635 whole entry, looked up): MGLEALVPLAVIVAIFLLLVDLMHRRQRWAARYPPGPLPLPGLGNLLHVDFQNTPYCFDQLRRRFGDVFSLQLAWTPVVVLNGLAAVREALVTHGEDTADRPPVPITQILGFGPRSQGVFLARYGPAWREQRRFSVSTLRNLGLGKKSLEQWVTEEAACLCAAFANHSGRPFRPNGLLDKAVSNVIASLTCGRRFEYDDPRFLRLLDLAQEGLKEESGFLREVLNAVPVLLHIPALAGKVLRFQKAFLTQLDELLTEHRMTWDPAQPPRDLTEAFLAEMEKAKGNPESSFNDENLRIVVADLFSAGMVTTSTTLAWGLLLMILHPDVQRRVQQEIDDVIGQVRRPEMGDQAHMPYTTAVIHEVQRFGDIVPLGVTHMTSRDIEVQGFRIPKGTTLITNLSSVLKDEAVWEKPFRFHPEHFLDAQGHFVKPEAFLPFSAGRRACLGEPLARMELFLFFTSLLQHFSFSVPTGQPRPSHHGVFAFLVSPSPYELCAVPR
% is scaled to controls: 0 for no effect and ±100 for the full control effect.

SMILES | activity, negative = inhibition | AC50
CCOC(=O)c1c(C)[nH]c(C)c1C(=O)COC(=O)c1ccc(S(=O)(=O)N(CC)CC)cc1 | – | 28.2 µM (active)
OC[C@@H]1O[C@H](n2cnc3c(/C=C(\O)c4ccccc4)ncnc32)[C@H](O)[C@@H]1O | 3.57% [at 11.4 µM] (inactive) | –
O=C(COc1ccc2ccccc2c1)Nc1ccc(Cc2ccncc2)cc1 | – | 0.355 µM (active)
CCN(CC)C(=O)C1CC(=O)N(c2ccc(OC)cc2)C1c1ccc(OC)cc1 (stereo not given) | 4.78% (inactive) | –
COc1ccc2[nH]cc(CCNc3ccnc(-c4ccc(N(C)C)cc4)n3)c2c1 | – | 10 µM (active)
Cc1ccc(NC(=O)C2C3CCCC2C3c2ccccc2)cc1C (stereo not given) | 12.5% (inactive) | –
O=C(O)CSc1ccn(Cc2ccccc2)c1 | 9% [at 11.4 µM] (inactive) | –
C#CCCCC(=O)Nc1ccccc1 | – | 12.6 µM (active)
CCNc1ncc2nc(-c3cc(F)cc(F)c3)c(=O)n(-c3ccccc3)c2n1 | – | 0.1 µM (active)
Cc1ccc(NC(=O)c2nnn(-c3cc(C)cc(C)c3)c2N)cc1 | -35.7% (inactive) | –
CCOC(=O)c1cc(NC(=O)c2ccc(OC)cc2)c(=O)oc1-c1ccccc1 | -16.4% (inactive) | –
O=c1c(-c2ccc(F)cc2)nc2cnc(N3CCOCC3)nc2n1C1CC1 | 2.33% (inactive) | –
C[C@H]1COC(=O)[C@H](Cc2ccccc2)NC(=O)[C@@H](C)COC(=O)[C@H](Cc2ccccc2)NC1=O | 13.8% [at 11.4 µM] (inactive) | –
Cc1noc(C)c1-c1cc(Nc2ccccc2)ncn1 | -1.67% (inactive) | –
CN(C(=S)NC(=O)c1ccccc1Br)C1CCCCC1 | -19% (inactive) | –
Cc1oc(-c2cccc(Cl)c2)[n+]([O-])c1C | -3.1% (inactive) | –
CC1=CC(=C2C(=O)c3ccccc3C2=O)C=C(C)N1Cc1ccco1 | 17.1% (inactive) | –
O=c1c(-c2ccc(F)cc2)nc2cnc(N3CCOCC3)nc2n1Cc1cccs1 | -3.77% (inactive) | –
COc1cccc(C(c2c(C)[nH]n(-c3ccccc3)c2=O)c2c(C)[nH]n(-c3ccccc3)c2=O)c1O | 1.65% (inactive) | –
Clc1ccccc1CSc1nnc(/C=C/c2ccccc2)o1 | -13.5% (inactive) | –
CCOC(=O)C1CCCN(c2ncnc3c2cnn3-c2ccc(Cl)cc2)C1 (stereo not given) | -5.44% (inactive) | –
CN(C)CC(CN(C)C)c1ccccn1 | 6.41% [at 11.4 µM] (inactive) | –
CCCCN1CSC(=S)N(Cc2ccccc2)C1 | – | 3.98 µM (active)
Cc1nc(C(=O)Nc2ccc(Cl)cc2Cl)nn1-c1cc(OC(C)C)c(Cl)cc1Cl | -4.13% (inactive) | –
CCc1ccccc1OC[C@@H](O)CN[C@H]1CCCc2ccccc21 | 5.6% (inactive) | –

SMILES | activity, negative = inhibition | AC50
COc1ccc(NC(=O)CSc2nc(-c3ccc(C)cc3)cc(C(F)(F)F)c2C#N)cc1 | 15.8% (inactive) | –
Oc1ccc2ccccc2c1/C=C\c1ccc2c(Br)cc(Br)c(O)c2n1 | -2.53% [at 11.4 µM] (inactive) | –
CCN=C(N)CSS(=O)(=O)O | -8.26% [at 11.4 µM] (inactive) | –
Cc1ccc(-c2nc3ccccc3s2)cc1NC(=O)c1cc(-n2cnnc2)ccc1Cl | -3.13% (inactive) | –
O=C(O)c1ccccc1C1c2ccccc2Oc2ccccc21 | -7.56% [at 11.4 µM] (inactive) | –
CCOC(=O)C1(N(CC)CC)Sc2cc(C)ccc2NC1=O (stereo not given) | -10.6% (inactive) | –
COc1cccc([C@H]2Oc3ccc(OC)cc3/C(=N\O[C@@H](C)c3cn([C@H](CO)Cc4ccccc4)nn3)[C@@H]2O)c1 | -6.89% [at 11.4 µM] (inactive) | –
COc1ccc(O[C@H]2C=C[C@@H](c3ccccc3)O[C@H]2CO/N=C(/C)CCC(=O)OC[C@@H]2O[C@H](c3ccccc3)C=C[C@@H]2Oc2ccc(OC)cc2)cc1 | 8.39% [at 11.4 µM] (inactive) | –
CCCCN(C(=O)NC(=O)Nc1ccccc1OCC)S(C)(=O)=O | – | inactive
CCOC(=O)c1cc(-c2ccc(Cl)cc2)nc2c1c(C)nn2CCC#N | -25.2% (inactive) | –
Cn1c(-c2ccc(Br)cc2)cnc1NCc1cccnc1 | – | 0.501 µM (active)
CC1(C)CCC(C)(C)c2cc(C(=O)Nc3ccc(C(=O)O)cc3)ccc21 | -18.8% (inactive) | –
COc1ccc(OC)c(N(CC(=O)N2CCc3ccccc3C2)S(C)(=O)=O)c1 | 11.7% (inactive) | –
Sc1ccc2ccccc2c1CNCc1ccccc1 | – | 1.26 µM (active)
CCOc1ccc(C(=O)Cc2cc(OC)c(OC)cc2[N+](=O)[O-])cc1 | 6.77% (inactive) | –
CO[C@]1(NC(=O)Cc2cccs2)C(=O)N2C(C(=O)O)=C(COC(N)=O)CS[C@H]21 | – | inactive
Cc1ccc(-n2c(N)c(C(=O)NCc3ccco3)sc2=S)cc1 | -9.85% (inactive) | –
C/C(=N\NC(=O)c1cccc(Br)c1)c1ccc(Br)cc1 | 31.9% (inactive) | –
O=C(NOC(=O)c1cc(Br)ccc1Cl)c1cccs1 | 3.2% (inactive) | –
CCN(CCCNC(=O)C1CCN(S(=O)(=O)CC)CC1)c1cccc(C)c1 | – | 25.1 µM (active)
Cc1cc(-c2c(C)[nH]n(-c3ccccc3)c2=O)n(-c2ccccc2)n1 | 5.39% (inactive) | –
CN(C)[C@H]1C(=O)C(C(=O)NCN2CCCC2)=C(O)[C@]2(O)C(=O)C3=C(O)c4c(O)cccc4[C@](C)(O)[C@H]3C[C@H]12 | -10.6% [at 11.4 µM] (inactive) | –
O=C(c1cnccn1)N1CCC2(CC1)CCN(c1ccccc1)CC2 | -5.31% (inactive) | –
Cn1c(=O)n(C)c2cc(/C=N/n3cnnc3)ccc21 | 21.8% (inactive) | –
Cc1cc(C)n(-c2cc(N3CCN(C(=O)c4ccc(C(C)(C)C)cc4)CC3)ccc2[N+](=O)[O-])n1 | -7.5% (inactive) | –

SMILES | activity, negative = inhibition | AC50
COc1ccccc1-c1nc(N(C)Cc2ccco2)c2ccccc2n1 | – | 1 µM (active)
COc1ccc(-n2c(=O)cnc3cnc(OC)nc32)cc1 | 1.51% (inactive) | –
Cc1c(NC(=O)CSc2nnnn2C)c(=O)n(-c2ccccc2)n1C | 3.7% (inactive) | –
COc1ccc2nc(SCC(=O)NN)cc(C)c2c1 | -12.7% (inactive) | –
CCOC(=O)N1CCN(C(=O)CNCc2cccs2)CC1 | – | 3.98 µM (active)
COc1ccc(CNCCc2ccccc2)cc1OCC(N)=O | – | 0.398 µM (active)
Cc1nc(-c2c(C(F)(F)F)noc2-c2ccc(O)cc2O)cs1 | -24.6% (inactive) | –
COc1ccccc1-c1c(C(F)(F)F)oc2cc(OC(=O)c3cccc([N+](=O)[O-])c3C)ccc2c1=O | – | inactive
CCN(C(=O)CSc1nc2cc(C(=O)OC)ccc2c(=O)n1Cc1ccco1)c1cccc(C)c1 | -23.1% (inactive) | –
CCC(=O)NNC(=O)CCC(=O)Nc1ccccc1 | 18% (inactive) | –
O=[N+]([O-])c1ccc([C@@H](Nc2ccccc2)c2ccc3cccnc3c2O)cc1 | -2.01% [at 11.4 µM] (inactive) | –
Cc1ccc(/C=C/C(=O)NC(=S)Nc2ccccc2C(=O)NC2CCCCC2)cc1 | -17.6% (inactive) | –
Cc1cccc(C)c1NC(=O)CSc1nc(C)c(CC(=O)c2ccc(Br)cc2)c(C)c1C#N | -9.75% (inactive) | –
CC(=O)[C@H]1CC[C@H]2[C@@H]3C=CC4=CC(=O)CC[C@@]4(C)[C@H]3CC[C@]12C | -2.12% [at 25.6 µM] (inactive) | –
O=C(NCCc1ccccn1)c1cc(C(=O)C2CCCCC2)c[nH]1 | -7.69% (inactive) | –
CN1CCN(c2ccncc2S(=O)(=O)N2CCN(C)CC2)CC1 | 0.642% [at 11.4 µM] (inactive) | –
Cn1c(SCC(=O)Nc2ccccc2)nc(O)cc1=O | -13.2% (inactive) | –
O=C(c1cccc(F)c1)N1CCC2(CC1)CN(Cc1ccccc1)C2 | – | 5.01 µM (active)
COc1ccc(-c2nc3cnc(N(C)C)nc3n(CCc3ccccc3)c2=O)cc1 | 1.04% (inactive) | –
Cc1ccc(C(=O)NCCNC(=O)CN2CCOCC2)cc1 | 5.57% (inactive) | –
CCOC(=O)Cc1cc(=O)n2[nH]c(C)c(-c3ccccc3)c2n1 | -5.14% (inactive) | –
Cc1ccccc1-c1nccc(-n2ccnc2)n1 | – | 10 µM (active)
COCCNC(=O)c1ccc2c(c1)nc(C)n2-c1cc(OC)c(OC)c(OC)c1 | -6.19% (inactive) | –
O=C(CSc1ccc(Cl)cc1)Nc1cccc(-c2nc3ncccc3o2)c1 | – | 8.91 µM (active)
COC(=O)C1=C(C)NC(C)=C(C(=O)OC(C)C)[C@H]1c1cccc2nonc12 | 3% [at 25.6 µM] (inactive) | –

SMILES | activity, negative = inhibition | AC50
COc1cc(-n2ccnc2SC)c(Cl)cc1Cl | -9.75% (inactive) | –
NC(=O)C1(N2CCCCC2)CCN(C(=O)c2cccn3c(=O)c4cc(Cl)ccc4nc23)CC1 | -10.6% (inactive) | –
COc1ccc(CN2CCN(C(=O)CC(C)C)CC2)c(OC)c1OC | -20.4% (inactive) | –
O=C(CN(c1ccccc1)S(=O)(=O)c1ccccc1[N+](=O)[O-])NN=C1CCCCCCC1 | – | 4.47 µM (active)
CC(C)C(=O)NCCc1nc2ccccc2n1CCCOc1ccc(Cl)cc1 | – | 3.16 µM (active)
O=C(O)[C@H]([C@H]1NCCS1)N1Cc2ccccc2C1 | 5.75% [at 11.4 µM] (inactive) | –
O=C(c1cnccn1)N1CCC[C@@]2(CCN(c3ccncc3)C2)C1 | 4.46% (inactive) | –
CSCC[C@H](NC(=O)c1nn(C)c(=O)c2ccccc12)c1nc2ccccc2[nH]1 | -14.5% (inactive) | –
CN(C)CN1C(=O)S/C(=C2/C(=O)N(CN(C)C)c3ccccc32)C1=O | -3.13% [at 11.4 µM] (inactive) | –
COc1cc(C(=O)Nc2nc3ccc4nc(C)sc4c3s2)cc(OC)c1OC | 12.9% (inactive) | –
CSC1=C(C#N)C(c2ccccc2Cl)C2=C(N1)c1ccccc1C2=O (stereo not given) | -20.8% (inactive) | –
O=C(N/N=C/c1c(Nc2cccc(C(F)(F)F)c2)nc2ccccn2c1=O)c1ccccc1 | -3.29% (inactive) | –
O=C(CSc1ccccc1)Nc1ccc(N2CCN(c3ccccc3)CC2)c(F)c1 | -5.65% (inactive) | –
CC(C)(C)NS(=O)(=O)c1ccc(NS(=O)(=O)c2ccc(F)cc2)cc1 | 10.1% (inactive) | –
CN(C)C(=O)c1ccc(-c2nc(-n3ccnc3)c3ccccc3n2)cc1 | – | 15.8 µM (active)
COC(=O)c1c(NC(=O)C(C)(C)C)sc2c1C(C(=O)OC)CC2 (stereo not given) | 12.1% (inactive) | –
CN(C)c1ncc2nc(-c3ccccc3)c(=O)n(Cc3ccc(F)cc3)c2n1 | -8.66% (inactive) | –
CCSc1nc2nc(C)cc(C)n2n1 | – | inactive
Cc1ccc(NC(=O)c2ccc(CSc3nnc(-c4ccncc4)n3C)cc2)cc1 | 15.4% (inactive) | –
Cc1ccc(NC2c3ncccc3C(=O)N2Cc2ccc(F)cc2)cc1 (stereo not given) | -10.5% (inactive) | –
COc1cccc(/C=N/NC(=O)C(=O)NCc2cccnc2)c1 | 21.5% (inactive) | –
Nc1nc(C(=O)O)c(N=Nc2ccccc2)c(=O)[nH]1 | -12.3% [at 11.4 µM] (inactive) | –
CN(C)C(=O)CCc1nc(-c2ccc(C(C)(C)C)cc2)no1 | 6.51% (inactive) | –
Cc1cc(C)cc(Oc2nn[nH]n2)c1 | 2.45% (inactive) | –
CC(=O)Nc1cccc(NC(=O)C2CCCN2C(=O)Nc2ccccc2C)c1 (stereo not given) | -10.4% (inactive) | –
